VLA-4 inh = inhibition in a human VLA-4 binding assay | VLA-4 expressing cells, ligand binding flow cytometry | P13612 | 0.2% of 330,000 active | inhibition, % (about 7 µM as worked out from the volumes in the protocol); in the data active = inhibition above about 50%
HIF act = HIF pathway transcriptional activation; U2OS HRE-luciferase reporter, luminescence; normalized: DMSO 0%, desferrioxamine 100%; activation, % at 7.5 µM (by protocol); 0.32% of 300,000 active; AID 1910;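 active = mean activation of at least 10% of the iron chelator positive control signal, with at least half of replicates also reaching 10%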
Platelet DG rel = modulates dense granule release in human platelets. inhibition, %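 (compounds screened at 7.5 µM in platelet-rich plasma)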. 0.22% of 300,000 active. human platelet-rich plasma, SFLLRN dense granule ATP release, luminescence. AID 1663;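 active = mean replicate score, as percent of positive control, at or above 50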
CHT allo act = allosteric activators of human choline transporter CHT; B-score at 10 µM; Q9GZV3; CHT-expressing cells, membrane potential dye, choline EC20; hits give high values; LV-AA mutant CHT in HEK293 cells; 0.49% of 310,000 active; AID 488977;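 active = initial fluorescence not abnormally high and integrated response B-score, plate-corrected, over 3 SD above library mean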
Target sequence (Q9GZV3 whole entry, looked up): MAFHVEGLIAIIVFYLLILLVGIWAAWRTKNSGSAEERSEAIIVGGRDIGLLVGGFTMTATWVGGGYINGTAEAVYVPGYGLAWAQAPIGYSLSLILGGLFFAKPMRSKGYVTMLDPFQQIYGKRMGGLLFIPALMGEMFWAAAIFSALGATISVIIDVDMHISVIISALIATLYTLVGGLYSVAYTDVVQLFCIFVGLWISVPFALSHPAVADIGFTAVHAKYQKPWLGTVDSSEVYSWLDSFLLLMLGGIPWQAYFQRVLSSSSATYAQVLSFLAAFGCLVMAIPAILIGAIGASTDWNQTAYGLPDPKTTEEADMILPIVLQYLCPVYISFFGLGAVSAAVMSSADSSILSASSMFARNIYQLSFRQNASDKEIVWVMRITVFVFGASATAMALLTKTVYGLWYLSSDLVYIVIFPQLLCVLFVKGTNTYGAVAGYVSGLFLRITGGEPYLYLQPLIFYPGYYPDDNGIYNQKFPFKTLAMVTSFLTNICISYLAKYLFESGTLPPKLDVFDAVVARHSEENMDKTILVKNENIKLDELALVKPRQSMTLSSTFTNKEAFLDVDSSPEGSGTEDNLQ
CHT block = inhibitors of human choline transporter CHT; Q9GZV3; 0.86% of 310,000 active; B-score at 10 µM; CHT-expressing cells, membrane potential dye, choline response; hits give low values;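 active = B-score over 3 SD under the library average, and starting fluorescence ratio not unusually high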;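 also: choline stimulus applied at its EC90 after an EC20 pre-addition; B-score computed on integrated fluorescence ratio after choline addition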
AI-2 QS modul = Vibrio harveyi AI-2 quorum sensing modulation. 0.4% of 300,000 active. activity change, % at 7.5 µM. AID 2094. Vibrio harveyi JMH597 AI-2 luminescence/OD600 ratio, 9 h; hits give low values; strain lacks LuxN and CqsS sensors; 0 = neutral-control median; in the data active = activity change below about -75%, passing the limit was not always enough;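 also: luminescence divided by OD600 gain over 9 h not by final OD600 alone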
CHT inh conf = confirmation of human choline transporter CHT inhibitors; shares compounds with CHT block; CHT-expressing cells, choline membrane potential dye; LV-to-AA substituted CHT, HEK293 cells; CHT activity remaining % of control (hits give low values), % at 10 µM; 70% of 2,400 active;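 active = choline transporter activity left, mean of duplicates at 10 µM, below buffer-only control mean minus 3 SD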;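 also: depolarization triggered by choline at its EC90 following an EC20 pre-addition; 0% = hemicholinium-3 full block and 100% = buffer-only control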
HEK293 MPD ctr = activity in parental HEK293 cells lacking CHT. membrane potential dye, choline response; active = decrease or increase beyond buffer ±3SD. 4% of 2,400 active. membrane potential ratio readout (active if shifted either direction beyond buffer ±3SD; no single direction) at 10 µM. shares compounds with CHT block;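 also: parental cells lack the transporter so any hit is non-specific; ratio is peak minus trough fluorescence over baseline after EC90 choline challenge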
* marks the source's active call; other numbers are inactive results; i = inactive; x = no result shown. This is a sample that favours compounds with a hit; in the whole collection about 2.2% have one here.

SMILES	VLA-4 inh	HIF act	Platelet DG rel	CHT allo act	CHT block	AI-2 QS modul	CHT inh conf	HEK293 MPD ctr
CC(C)(C)c1csc(NC(=O)c2ccccc2O)n1	-27	-1	1	i	-6.8*	4	i	i
Cc1cc(C)c(NC(=S)NCC2CCN(C(C)c3ccccc3)C2)c(C)c1 (stereo not drawn)	3	0	0	i	i	2	x	x
COc1ccc(OC)c(Cc2nnc(CCC(=O)N3CCN(C4CCCC4)CC3)o2)c1	11	4	-18	i	-8*	21	36%*	i
COC(=O)c1sc(NC(=O)c2ccc([N+](=O)[O-])o2)c(C#N)c1C	4	0	-4	i	-8*	-15	62%*	2.5*
O=C(CCC1CCCC1)NCCCNC(=O)CCC1CCCC1	-8	0	-11	i	-6.5*	10	38%*	i
COc1ccc(C(Sc2ccccc2)c2ccccc2)cc1OC (stereo not drawn)	8	0	-1	i	i	3	x	x
COCCN(CC(=O)Nc1cccc(C)c1C)C(=O)c1ccc(-n2cccn2)cc1	0	x	x	x	x	x	x	x
Cc1ccc(NC(=O)CN(C)C(=O)Cc2c(Cl)cccc2Cl)cc1	-12	0	12	i	i	12	x	x
NNC(=O)c1nc[nH]c1C(=O)Nc1ccccc1	13	0	3	i	i	-2	x	x
O=C(Nc1ccc([N+](=O)[O-])cc1)Nc1ccc(N2CCOCC2)c2nonc12	-10	0	4	i	i	-13	x	x
CC(C)CC(=O)Nc1ccccc1N1CCN(C(=O)c2ccccc2)CC1	8	-1	-3	i	-5.1*	-7	i	i
CN(C)c1ncnc2sc(-c3ccccc3)cc12	-9	2	2	i	i	5	x	x
O=C(O)CNS(=O)(=O)c1ccc2c(c1)C(=O)c1cc(S(=O)(=O)NCC(=O)O)ccc1-2	-11	2	-6	i	i	23	x	x
O=S(=O)(NCCN1CCOCC1)c1cccs1	20	-1	-1	i	-9.3*	15	i	i
Cc1cc(N2CCCC2=O)cc(C)c1S(=O)(=O)NCCOc1ccccc1	13	0	6	i	-5.9*	20	67%*	-8.4*
CCc1ccc(OC(C)C(=O)Nc2ccc(S(=O)(=O)Nc3nccs3)cc2)cc1 (stereo not drawn)	5	0	-14	i	-5*	33	59%*	i
Cc1n[nH]c(C)c1CCCCOc1ccccc1	26	0	-4	i	i	0	x	x
CCOC(=O)c1c(NCC(C)C)c2ccccc2[nH]c1=O	0	0	2	i	i	15	x	x
COC(=O)c1ccccc1NC(=O)c1cccnc1	10	-1	-3	i	i	47	x	x
CCOc1ccc(Br)cc1S(=O)(=O)N1CCCC1	10	1	5	i	-5.1*	9	67%*	i
Cc1ccc(NC(=S)Nc2ccc(F)cc2)cc1C	13	2	3	i	-8.8*	14	65%*	i
Cc1cc(/C=N/NC(=O)C(=O)NCc2ccccn2)c(C)n1-c1ccccc1	17	0	-15	i	-7*	21	34%*	i
CC1CN(S(=O)(=O)c2ccc(C(=O)OCc3ccc(C#N)cc3)cc2)CC(C)O1 (stereo not drawn)	0	x	x	x	x	x	x	x
O=C(NNC(=O)C1CCN(c2ncccn2)CC1)c1ccncc1	33	0	7	i	i	6	x	x
Cc1oc(-c2ccccc2)cc1C(=O)Nc1cccc(/C=C\C(=O)O)c1	1	0	3	i	-8.9*	16	61%*	i
SMILES	VLA-4 inh	HIF act	Platelet DG rel	CHT allo act	CHT block	AI-2 QS modul	CHT inh conf	HEK293 MPD ctr
O=C(Nc1ccccc1N1CCOCC1)c1cccc(NS(=O)(=O)c2ccc(F)c(F)c2)c1	-2	0	1	i	-5.5*	31	i	i
Cc1nc(-c2ccc(S(=O)(=O)N3CCCN(CCc4ccccc4)CC3)s2)cs1	7	0	8	i	-5.4*	16	i	i
Cc1cc(C(=O)CSc2n[nH]c(N)n2)c(C)n1-c1ccc(F)cc1	9	2	-2	i	-8.2*	13	71%*	i
Cc1ccc(C)c(Nc2c([N+](=O)[O-])cc(C(=O)N3CC(=O)Nc4ccccc43)cc2[N+](=O)[O-])c1	3	-1	2	i	-5.9*	54	i	i
O=C(NC1CCN(C(=O)C2CCCCC2)CC1)c1ccccc1	-2	0	2	i	i	21	x	x
O=C(CCc1nc2ccccc2s1)OCC(=O)c1ccc[nH]1	1	0	-16	i	i	-10	x	x
CCC(=O)c1cn(CC(=O)Nc2ccccc2)c2ccccc12	13	-15	-1	i	i	11	x	x
CC12CCC(C(=O)NNc3ccc([N+](=O)[O-])cc3)(OC1=O)C2(C)C (stereo not drawn)	0	-1	-2	i	-10*	24	i	i
CCN1CCN(CCn2c(=S)[nH]c3ccccc3c2=O)CC1	9	-3	-1	i	i	15	x	x
Cn1cc(S(=O)(=O)N2CCCC2)cc1C(=O)NCc1ccccc1	30	0	1	i	i	32	x	x
Cc1cccc(-c2ncc(CN3CCN(CCC(C)C)C(CCO)C3)cn2)c1 (stereo not drawn)	0	0	2	i	-5.8*	6	i	i
CCCN1Cc2cccc(C(=O)NCc3ccccc3OC)c2C1=O	-7	0	-14	i	-5.3*	15	71%*	i
CCc1cc(=O)oc2c3c(cc(OCC(=O)NCCCCCC(=O)O)c12)OC(C)(C)CC3	15	-1	5	i	i	-10	x	x
COc1ccc(-c2nnc(NC(=O)c3ccc(S(=O)(=O)N4COCC4(C)C)cc3)o2)cc1	-2	0	-1	i	i	23	x	x
O=C(O)C1=CC[C@@H](c2ccc(Cl)cc2)N(S(=O)(=O)c2ccc(Cl)cc2)[C@H]1c1ccc(F)cc1	-4	x	x	i	-6.3*	x	58%*	i
